BAZ2B inh – inhibitors of human BAZ2B bromodomain; Q9UIF8; AlphaScreen BAZ2B-H3K14Ac peptide displacement; Potency, µM (titrated, usually from 114 µM), most hits filed as inhibitors; 360,000 tested, 4.4% active; AID 504333; also: nearly all actives have a fitted effect of over 60% in size
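Protein-peptide AlphaScreen: BAZ2B 50 nM, b-H3K14Ac 50 nM, 1x PBS pH 7.4 + 0.01% Tween-20. Preincubation 30 min RT; cpd 30 min RT (top 110 uM); beads 20 min RT, light-protected.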
HP1b chromo inh – inhibitors of HP1-beta chromodomain binding to methylated histone tails. P83916. AlphaScreen HP1-beta / biotin-H3K9me3 peptide binding. Potency, µM (titrated, usually from 114 µM), actives largely listed as inhibitors. 390,000 tested, 0.56% active. AID 540317; also: nearly all actives have a fitted effect of over 70% in size
Target sequence (P83916 whole entry, looked up): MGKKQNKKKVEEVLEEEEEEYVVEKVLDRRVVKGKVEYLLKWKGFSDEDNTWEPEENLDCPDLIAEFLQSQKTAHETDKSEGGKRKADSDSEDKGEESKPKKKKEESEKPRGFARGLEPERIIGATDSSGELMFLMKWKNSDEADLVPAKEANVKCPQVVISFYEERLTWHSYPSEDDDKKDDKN
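Compound inhibition of the preformed complex between 50 nM HP1-beta and 50 nM biotinylated H3K9me3 peptide was read by AlphaScreen. Buffer was PBS pH 7.4 with 0.01% Tween-20. Incubations ran 30 min at room temperature, with 10 ug/mL donor/acceptor beads.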
JMJD2A Tudor inh – blocks the human JMJD2A Tudor domain; O75164; AlphaScreen JMJD2A-Tudor / H3K4me3 peptide binding; Potency, µM (top dose mostly 114 µM), actives largely listed as inhibitors; 390,000 tested, 4.4% active; also: nearly all actives have a fitted effect of over 50% in size
Sfp PPTase inh – blocks B. subtilis Sfp PPTase activity. 310,000 tested, 3.5% active. AID 1490. Potency, µM, actives largely listed as inhibitors. Q9F4F7. Biochemical Sfp PPTase activity, qHTS;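 also: the enzyme is Sfp with the accession as filed and its product quenches rhodamine fluorescence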
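Compounds were incubated with enzyme (final 15 nM) for 15 min at room temperature before substrate addition started the reaction. Fluorescence at 525 nm excitation, 598 nm emission was recorded immediately and after 30 minutes.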
L3MBTL1 block – inhibitors of human L3MBTL1; Q9Y468; AlphaScreen L3MBTL1–H3K9me1 peptide binding; Potency, µM (highest dose often 57.1 µM), most hits filed as inhibitors; 230,000 tested, 0.66% active; also: nearly all actives have a fitted effect of over 60% in size
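AlphaScreen assay: L3MBTL1 (50 nM final) was preincubated 30 min at room temperature with biotinylated H3(1-15)K9me1 peptide (75 nM final), then 30 min with library compounds; streptavidin donor and nickel chelate acceptor beads (10 ug/mL final) added, 30 min dark.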
G9a inh – G9a (human) methyltransferase inhibition | G9a H3K9 monomethylation, AlphaScreen, 2 h | Potency, µM (titrated, usually from 102 µM), usual class: inhibitors | 350,000 tested, 8.8% active; also: nearly all actives have a fitted effect of over 75% in size
Target sequence (Q96KQ7 913-1193 limits assumed): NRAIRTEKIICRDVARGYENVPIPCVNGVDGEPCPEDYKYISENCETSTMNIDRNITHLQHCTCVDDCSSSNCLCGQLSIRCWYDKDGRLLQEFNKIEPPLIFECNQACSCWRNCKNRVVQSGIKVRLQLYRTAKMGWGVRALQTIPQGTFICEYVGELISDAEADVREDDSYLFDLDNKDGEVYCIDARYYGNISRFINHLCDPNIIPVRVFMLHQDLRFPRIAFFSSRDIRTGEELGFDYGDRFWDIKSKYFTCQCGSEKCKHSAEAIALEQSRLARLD
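Step 1: enzyme (final 20 nM) with compound, 15 min RT. Step 2: substrate peptide 500 nM and SAM 20 uM, 2 h RT. Step 3: anti-H3K9me1 antibody and AlphaScreen beads, 10 min, then plate read.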
Hits are given with their value; 0 = inactive; ? = inconclusive; - = not tested or not shown; ! = a repeat was not active; [ ] = another dose, or the depositor's remark. This is a sample that favours compounds with a hit; in the whole collection about 12% have one here. Calls follow the shape of the dose curve; as a rule, active = well fitted curve in the direction sought with a large enough effect; inconclusive = small, poorly fitted or top-dose-only effect, or another doubt; inactive = no such curve, though single readings can be large; an effect the other way counts as inactive or inconclusive.

SMILES | BAZ2B inh | HP1b chromo inh | JMJD2A Tudor inh | Sfp PPTase inh | L3MBTL1 block | G9a inh
O=C(c1cccs1)N1N=C(c2ccccc2)CC1c1ccccc1 (stereo not drawn) | 0 | 0 | 0 | 40µM | 0 | 0
CCOc1ccc(CNC(=O)C2CCCN(c3nn4cc(-c5ccc(OC)cc5)nc4s3)C2)cc1 (stereo not drawn) | 0 | 0 | 0 | - | - | 0
O=C1Cc2ccccc2N1c1c(Cl)cccc1Cl | 0 | 0 | 0 | 0 | 0 | ?
O=S(=O)(NCc1ccccn1)c1cc(Cl)ccc1Cl | 0 | 0 | 0 | 0 | 0 | 79.4µM
O=C(c1cccs1)N1CCN(CCc2ccccc2)CC1 | 0 | 0 | 0 | 0 | 0 | 0
Cc1cc(C(=O)OCC(=O)NC(=O)C2CCCCC2)ccc1[N+](=O)[O-] | - | 0 | 0 | - | - | -
CN1CCC(N(C)C(=S)NC(=O)C23CC4CC(CC(C4)C2)C3)CC1 | 0 | 0 | 0 | 0 | 0 | 39.8µM
COc1ccc(Nc2cc(C(=O)NCc3ccco3)c3ccccc3n2)c(OC)c1 | 50µM | 0 | ? | 0 | 0 | ?
CCc1nn(CC(=O)NC(C)CCc2ccccc2)c(=O)c2cc3cc(F)ccc3n12 (stereo not drawn) | ? | 0 | 0 | 0 | - | 50µM!
COc1cc(CNCc2ccco2)ccc1OCc1ccccc1 | ? | ? | 4µM | 0 | 0 | 35µM
CCc1ccc(-c2nc(NC(=S)NC(=O)c3cccs3)sc2C)cc1 | 0 | 0 | 0 | 0 | - | 0
Cn1c2cc(B(O)O)sc2c2cnn(Cc3ccc(F)cc3F)c(=O)c21 | 0 | - | - | - | 0 | 0[12.7 µM]
COCc1oc2ccc(NS(=O)(=O)c3ccc(C)cc3)cc2c1C(=O)OC | 0 | 0 | 0 | - | - | 0
COC(=O)N1CC=CC1(C)C(=O)NCC1CC1 (stereo not drawn) | - | - | - | 0 | - | -
O=C(CN1C(=O)c2cccnc2Oc2ccc(Cl)cc21)NCCCc1ccccc1 | 0 | 0 | 0 | 0 | - | -
O=C(Cc1ccc(Br)cc1)N1CCOCC1 | 0 | 0 | 0 | 0 | 0 | 79.4µM
C(=N\Nc1ccc2nncn2n1)/c1ccco1 | 0 | 0 | 0 | 0 | - | 0
CCn1c(C)c(C(C)=O)c(N2CCN(C(c3ccccc3)c3ccccc3)CC2)nc1=S | ? | 0 | ? | ? | 0[2.29 µM] | ?
c1ccc(NCCCNc2ccccc2)cc1 | 50µM | 0 | ? | 0 | 0[11.4 µM] | ?
CCOc1ccccc1NC(=O)c1c(NC(=O)COc2ccccc2)sc2c1CCCC2 | 0 | 0 | 0 | - | - | 0
CCc1nn(CCCC(=O)N2CCN(c3cccc(OC)c3)CC2)c(=O)c2cc3occc3n12 | 0 | 0 | 0 | - | - | 0
COC(=O)Cc1n[nH]c(=S)[nH]c1=O | 0 | 0 | 79µM | 18µM | 0 | 0
COc1ccc(S(=O)(=O)N2CCOCC2)cc1NC(=O)CSc1n[nH]c(C(C)C)n1 | 0 | 0 | 0 | 25.1µM | 0 | 28.2µM
COc1ccccc1CNc1ncncc1-c1cccc(C#N)c1 | - | - | - | 0 | - | -
CNCCCOc1ccc(C)cc1Br | 56.2µM | ? | 3.16µM | 0 | - | ?
SMILES | BAZ2B inh | HP1b chromo inh | JMJD2A Tudor inh | Sfp PPTase inh | L3MBTL1 block | G9a inh
Cc1ccc2nc(NCc3ccccc3)c(C#N)cc2c1 | 0 | 0 | 0 | 79µM | - | 0
CCCCc1ccc(/C=C2/C(=O)ON=C2c2ccccc2)s1 | 0 | 0 | 0 | 0 | 0 | 0
O=C(O)c1cccnc1SC1CC(=O)N(c2cccc(C(F)(F)F)c2)C1=O (stereo not drawn) | 0 | 0 | 0 | 0 | 0 | 35.5µM
COc1cc(CN2CCc3ccccc3C2)cc([N+](=O)[O-])c1O | ? | ? | 22.4µM | ? | 0 | 8.91µM
NC(=S)N/N=C1\CC(n2nnn(-c3cccc(Cl)c3)c2=S)C2COC1O2 (stereo not drawn) | ? | 0 | ? | 0 | - | 40µM
CCSc1nnc(NC(=O)[C@H](C)NC(=O)c2ccccc2Cl)s1 | 0 | 0 | 0 | 0 | 0 | 0
CC1CCCN(Cc2cccc(Oc3ccccc3)c2)C1 (stereo not drawn) | 0 | 0 | 0 | 0 | 0 | 0
CCOc1ccc(CCNC(=O)CCCn2nc(C)c3sc4ccccc4c3c2=O)cc1OCC | ? | 0 | 0 | - | - | 0
CN1CCN(c2ccnc(-c3ccoc3)n2)CC1 | - | - | - | 79µM | - | 0[0.501 µM]
CCOC(=O)c1c(-c2ccc(C)o2)csc1NC(=O)CSc1ncn[nH]1 | ? | 0 | ? | 28µM | - | ?
COc1cc(NS(=O)(=O)c2cc(Br)cc3c2N(C(=O)C2CC2)CC3)cc(OC)c1 | 0 | 0 | 0 | - | - | 0
CN1CCN(C(=O)c2ccc(C(C)(C)C)cc2)CC1 | 79µM | 0 | 0 | 0 | 0 | 0
COc1ccc(Cc2nnc(N)s2)cc1 | 0 | 0 | 0 | ? | 0 | ?
NC(=O)c1c(NC(=O)c2cccnc2Cl)sc2c1CCCC2 | 0 | 0 | 0 | 0 | 0 | 18µM
CCOc1ccc(NC(=O)CSc2ncc(-c3ccc(F)cc3)n2Cc2ccco2)cc1 | 8.91µM | 0 | 0[11.4 µM] | 0 | - | ?
CCCC(=O)NNc1c2ccccc2nc2ccccc12 | 0 | 0 | 0 | 0 | 0 | 0
COc1ccc(-c2cc(-c3c(O)c(OC)c4occc4c3OC)[nH]n2)cc1 | 0 | 0 | ? | ? | - | 0[12.7 µM]
NC(=NCc1ccc(Cl)cc1Cl)NC(=O)c1nc(Cl)c(N)nc1N | - | - | - | 25µM | - | 0
O=C(CSc1ccc([N+](=O)[O-])cn1)Nc1ccc2c(c1)OCCO2 | ? | 0 | 0 | 0 | 0[11.4 µM] | ?
O=C(Oc1oc(-c2ccco2)nc1C=Nc1ccccc1)c1ccco1 | 0 | 0 | 0 | 11.2µM | 0 | ?
c1ccc2c(c1)ncc1cccn12 | 0 | 0 | 0 | 0 | 0 | 0
